This is a sample that favours compounds with a hit; in the whole collection about 1.2% have one here.
RGS16-Gao – modulators of RGS16 binding to Galphao, primary screen, biochemical, human proteins, multiplexed bead flow cytometry | binding response (% of control), % at 10 µM | bead-based flow cytometry RGS16-Galphao binding, fluorescence; actives lie on both sides | 220,000 compounds, 0.38% hits;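 note: Galphao activated by GDP with aluminum fluoride before binding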
GSH fluor – compound fluorescence on glutathione beads, profiling panel, artefact control, biophysical, 488/530 nm, flow cytometry | GSH beads flow cytometry, compound fluorescence 488/530 nm; hits give high values | fluorescence (KMESF) at 10 µM | 190,000 compounds, 0.25% hits | AID 1776, 2009; in the data active = fluorescence above about 89;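 note: glutathione beads carrying GST-tagged Bcl family fusion proteins plus one bare bead set; values are compound well signal with DMSO vehicle wells as background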
Avidin bead fluor – green autofluorescence of compounds with avidin beads – biophysical, 488/530 nm, flow cytometry, artefact control, profiling panel. compound fluorescence 488/530 nm; hits give high values. fluorescence (KMESF) at 10 µM. 220,000 compounds, 0.38% hits. AID 1775, 2009; in the data active = fluorescence above about 47
RGS4-Gao reg – modulators of RGS4 binding to Galphao, primary screen, biochemical, multiplexed bead flow cytometry | Guanine nucleotide-binding protein G(o) subunit alpha (Homo sapiens), P09471 | actives lie on both sides | binding response (% of control), % at 10 µM | 220,000 compounds, 0.33% hits; in the data active = binding response below about 49% or above about 150%; inactive = in between;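 note: fluorescent Galphao activated with aluminum fluoride binding bead-coupled RGS4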
Target sequence (P09471 whole entry, looked up): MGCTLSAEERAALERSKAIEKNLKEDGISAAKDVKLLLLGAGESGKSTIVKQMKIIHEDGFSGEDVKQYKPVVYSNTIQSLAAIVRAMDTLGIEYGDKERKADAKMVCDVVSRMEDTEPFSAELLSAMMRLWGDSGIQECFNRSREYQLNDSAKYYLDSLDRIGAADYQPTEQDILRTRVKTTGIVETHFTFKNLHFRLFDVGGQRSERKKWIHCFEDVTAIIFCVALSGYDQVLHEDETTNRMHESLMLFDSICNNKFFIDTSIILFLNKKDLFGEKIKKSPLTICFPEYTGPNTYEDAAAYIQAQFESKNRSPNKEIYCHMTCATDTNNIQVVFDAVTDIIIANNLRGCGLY
RGS8-Gao reg – RGS8-Galphao binding modulators, primary screen, biochemical, multiplexed bead flow cytometry; Guanine nucleotide-binding protein G(o) subunit alpha (Homo sapiens), P09471; actives lie on both sides; response (percent of control binding), % at 10 µM; 220,000 compounds, 0.34% hits; in the data active = response below about 60% or above about 140%; inactive = in between;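 note: Galphao activated as the GDP aluminium fluoride complex binding bead-coupled RGS8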
RGS7-Gao – RGS7-Galphao binding modulators, primary screen, biochemical, multiplexed bead flow cytometry. 220,000 compounds, 0.35% hits. Guanine nucleotide-binding protein G(o) subunit alpha (Homo sapiens), P09471. actives lie on both sides. binding response (% of control), % at 10 µM. AID 1439, 2008; in the data active = binding response below about 49% or above about 150%; inconclusive = no clear call, values can overlap the other calls; inactive = in between;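 note: fluorescent Galphao held in activated GDP-AlF4 state binding bead-coupled RGS7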
RGS-Gao – modulators of RGS–Galpha-o binding, primary screen, biochemical, multiplexed beads, flow cytometry, RGS4/7/8/16/19; shares compounds with RGS16-Gao; multiplexed bead flow cytometry; RGS4–Galpha-o binding response, % at 10 µM; 1,600 compounds, 99% hits; AID 1504, 2009;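 note: fluorescently labeled Galpha-o bound to GDP with aluminium fluoride binding biotinylated RGS beads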
Avidin counter – disruption of biotin probe capture by avidin, counter-screen for RGS protein interaction modulators, biochemical, flow cytometry, bead-based | shares compounds with RGS16-Gao | streptavidin beads, fluorescein-biotin binding | inhibition, % at 10 µM | 1,700 tested, under 10 active;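 active = inhibition above 50%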;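 note: median green fluorescence of gated singlet beads compared with DMSO control wells; 0% = DMSO wells and 100% = complete loss of bead fluorescence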
RGS8-Gao single – RGS8-Galphao binding modulators, confirmation, biochemical, multiplexed bead flow cytometry, single concentration. shares compounds with RGS16-Gao. 1,700 compounds, 3% hits. binding response (% of control), % at 10 µM. bead-based flow cytometry RGS8-Galphao binding, fluorescence; actives lie on both sides; in the data active = binding response below about 72% or above about 130%; inactive = in between;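 note: Galphao activated as GDP AlF4 complex before binding bead RGS8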
RGS7-Gao confirm – RGS7-Galphao binding modulators, confirmation, biochemical, multiplexed bead flow cytometry, single concentration | shares compounds with RGS16-Gao | bead-based flow cytometry RGS7-Galphao binding; actives lie on both sides | response (percent of control binding), % at 10 µM | 1,700 compounds, 7.8% hits; in the data active = response below about 75% or above about 130%; inactive = in between;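 note: fluorescent Galphao activated with GDP and aluminum fluoride binding bead-coupled RGS7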
RGS16-Gao single – modulators of RGS16-Galphao protein binding, confirmation, biochemical, single concentration, multiplexed bead flow cytometry; shares compounds with RGS16-Gao; bead-based flow cytometry; actives lie on both sides; response (% of control binding), % at 10 µM; 1,700 compounds, 4% hits; AID 1838, 2009; in the data active = response below about 74% or above about 130%; inactive = in between;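 note: Galphao activated as the GDP aluminium fluoride complex binding bead-coupled RGS16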
RGS4-Gao confirm – modulators of RGS4-Galphao protein binding, confirmation, biochemical, single concentration, multiplexed bead flow cytometry. shares compounds with RGS16-Gao. actives lie on both sides. binding response (% of control), % at 10 µM. 1,700 compounds, 4% hits; in the data active = binding response below about 74% or above about 130%; inactive = in between
RGS19-Gao single – regulators of RGS19-Galphao binding, confirmation, biochemical, single point, multiplexed bead flow cytometry; 1,700 compounds, 5% hits; response (percent of control binding), % at 10 µM; shares compounds with RGS16-Gao; bead-based flow cytometry RGS19-Galphao binding; actives lie on both sides; in the data active = response below about 50% or above about 160%; inactive = in between;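 note: 100% = no compound control and 0% = blank background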
Target sequence (P09471 whole entry, looked up): as above
Target sequence (P49795 whole entry, looked up): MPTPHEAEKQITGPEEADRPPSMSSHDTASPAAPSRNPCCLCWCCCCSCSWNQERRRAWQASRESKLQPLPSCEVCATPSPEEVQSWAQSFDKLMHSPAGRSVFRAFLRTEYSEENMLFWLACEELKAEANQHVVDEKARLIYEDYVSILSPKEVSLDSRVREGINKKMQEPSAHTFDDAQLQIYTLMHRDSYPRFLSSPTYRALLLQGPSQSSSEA
Starred values were filed as active, the others as inactive; ? = inconclusive; · = no result shown; [ ] = dose if it differs, or a comment. Unless noted, the rule behind the calls is not given here.

SMILES | RGS16-Gao | GSH fluor | Avidin bead fluor | RGS4-Gao reg | RGS8-Gao reg | RGS7-Gao | RGS-Gao | Avidin counter | RGS8-Gao single | RGS7-Gao confirm | RGS16-Gao single | RGS4-Gao confirm | RGS19-Gao single
Cc1ccc(OCC(=O)N/N=C\c2ccncc2)c(C)c1 | 177*[activator] | 10 | 7 | 106 | 111 | 105 | 106* | · | · | · | · | · | ·
COCCCNC(=O)c1ccc2c3c(onc13)-c1ccccc1C2=O | 31 | · | 3 | 43* | 60 | ? | · | 0 | 69* | 64* | 68* | 94 | 42*
c1cc2c(cc1Nc1nc(-c3ccc4c(c3)OCO4)cs1)OCCO2 | 95 | 13 | 33 | 93 | 96 | 93 | · | · | · | · | · | · | ·
CC(C)OC(=O)CSc1nnc(-c2cnccn2)n1Cc1ccco1 | 102 | 16 | 29 | 103 | 100 | 101 | · | · | · | · | · | · | ·
COc1ccc(S(=O)(=O)N2CCCC(C(=O)NCc3ccc4c(c3)OCO4)C2)cc1 (stereo not drawn) | 107 | · | 6 | 99 | 103 | ? | · | · | · | · | · | · | ·
O=C(CNC(=O)C1COc2ccccc2O1)N/N=C/c1ccc(O)cc1O (stereo not drawn) | -1.7* | 4 | 4 | 62 | 56* | 61 | 62* | 0 | 103 | 103 | 103 | 103 | 88
COc1ccc(NC2(c3ccc(Cl)cc3)C(=O)c3ccccc3C2=O)cc1 | 100 | 8 | 10 | 98 | 101 | 100 | · | · | · | · | · | · | ·
COc1ccc(NC(=O)CSc2nc(-c3ccc(C)cc3)cc(C(F)(F)F)c2C#N)cc1 | 96 | 8 | 29 | 93 | 94 | 99 | · | · | · | · | · | · | ·
CCC(C)(C)NC(=O)C1CCN(S(=O)(=O)c2cccs2)CC1 | 364*[activator] | 38 | 80* | 465*[activator] | 129 | 424*[activator] | · | 3 | 101 | 102 | 101 | 101 | 85
CC1(C)Cc2ccccc2-c2nnc(-c3ccc4ccccc4n3)n21 | 19* | 17 | 5 | 78 | 74 | 85 | 78* | 1 | 104 | 101 | 106 | 105 | 93
COc1cc(C(=O)NNC(=O)c2ccc(NC(C)=O)cc2)cc(OC)c1OC | 11* | 8 | 1 | 23* | 14* | 17* | · | -1 | 107 | 210*[activator] | 132*[activator] | 165*[activator] | 255*[activator]
O=C(c1ccc(S(=O)(=O)NCc2ccco2)cc1)N1CCN(Cc2ccc3c(c2)OCO3)CC1 | 336 | 13 | 8 | 122 | 158*[activator] | 120 | 122* | -1 | 100 | 97 | 100 | 98 | 101
CC(=O)Nc1ccc(S(=O)(=O)NNC(=O)c2ccc(S(=O)(=O)N3CCCCC3)cc2)cc1 | 20* | 22 | 8 | 98 | 88 | 99 | 98* | 0 | 93 | 92 | 90 | 92 | 82
O=C(c1nn2c(C(F)(F)F)cc(-c3ccco3)nc2c1Br)N1CCCc2ccccc21 | · | 15 | · | · | · | · | · | 2 | 105 | 107 | 107 | 108 | 90
O=C(NCCc1c[nH]c2ccccc12)c1c(Cl)nc2sccn12 | 2.2* | 21 | -1 | 30* | 17* | 19* | · | -1 | 114 | 125 | 109 | 110 | 103
Cc1ccc(C)c(C(=O)COC(=O)c2cc(Cl)nc3ccccc23)c1 | 91 | 5 | 1 | 96 | 96 | 95 | · | · | · | · | · | · | ·
CCCCCC(=O)NC(=S)Nc1ccc(NC(=O)c2ccco2)cc1 | 179*[activator] | 8 | 21 | 110 | 123 | 116 | 110* | -1 | 105 | 97 | 108 | 102 | 112
CCNC(=S)N(Cc1ccc(OC)cc1)C1CC(=O)N(c2ccc(OCC)cc2)C1=O (stereo not drawn) | · | 18 | · | · | · | · | · | 0 | 102 | 108 | 107 | 103 | 99
Cc1ccc(C(=O)Nc2ccccc2NC(=O)c2ccc(C)o2)o1 | -12 | 240* | 3 | 55 | 60* | 65 | 55* | -2 | 101 | 98 | 100 | 100 | 118
CC1=C(C(=O)Nc2ccc(C)cn2)C(c2cnn(C)c2)C2=C(CCCC2=O)N1 (stereo not drawn) | 101 | 11 | 9 | 98 | 102 | 100 | · | · | · | · | · | · | ·
CCOC(=O)N1CCC(N(CCN(C)C)C(=S)Nc2ccc(Oc3ccccc3)cc2)CC1 | 106 | 14 | 20 | 101 | 103 | 101 | · | · | · | · | · | · | ·
O=c1[nH]oc2cc(Cl)ccc12 | 95 | · | 3 | 99 | 98 | ? | · | · | · | · | · | · | ·
Nn1c(SCC(=O)NC2CCCCC2)nnc1C1CC1 | 103 | 36 | 11 | 102 | 102 | 102 | · | · | · | · | · | · | ·
CC(C)CNC(=O)c1cnn2c(C(F)(F)F)cc(C(F)(F)F)nc12 | 99 | · | 4 | 103 | 102 | ? | · | · | · | · | · | · | ·
Cn1c(SCC(=O)N2CCCC2=O)nc2ccccc21 | 9.5* | 11 | 0 | 19* | 13* | ? | · | 0 | 97 | 95 | 96 | 95 | 96
Cc1ccc(C2c3c(oc4ccccc4c3=O)C(=O)N2c2nncs2)cc1 (stereo not drawn) | 102 | · | 6 | 101 | 101 | ? | · | · | · | · | · | · | ·
